{"source": "the supplement of paper PMC8728848", "binders": {"B1": {"name": "CFEM-PPm (Pichia pastoris), F2QPV1 (protein)", "chain": "AVATPPACLLACAAEVVKESSDCDALNNIQCICENEGSAIHACLESTCPDGLSSTALQSFEDVCE"}}, "test_in_all_cases": "glycan array binding signal (z-score within array); higher = stronger binding", "settings_in_all_cases": "glycan notation: IUPAC condensed, linker removed", "key": {"[1]": {"biological_target": "Fuc(a1-2)Gal(b1-3)GlcNAc(b1-2)Man(a1-3)[Fuc(a1-2)Gal(b1-3)GlcNAc(b1-2)Man(a1-6)]Man(b1-4)GlcNAc(b1-4)GlcNAc", "how_it_was_run": "(§1)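 Arrays were curated from the Consortium for Functional Glycomics database, 3228 in total, and kept only where the protein sequence was available. Binding is expressed as a within-array Z-score. This score was averaged across arrays of the same protein sequence at different concentrations or buffers and across linkers, and negative values can be read as non-binding.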"}, "[2]": {"biological_target": "Fuc(a1-2)Gal(b1-4)GlcNAc(b1-3)GalNAc", "how_it_was_run": "as §1"}, "[3]": {"biological_target": "Fuc(a1-2)[GalNAc(a1-3)]Gal(b1-4)[Fuc(a1-3)]GlcNAc(b1-3)GalNAc", "how_it_was_run": "as §1"}, "[4]": {"biological_target": "Fuc(a1-3)GlcNAc", "how_it_was_run": "as §1"}, "[5]": {"biological_target": "Gal(a1-2)Gal", "how_it_was_run": "as §1"}, "[6]": {"biological_target": "Gal(a1-3)Gal(b1-3)GlcNAc(b1-2)Man(a1-3)[Gal(a1-3)Gal(b1-3)GlcNAc(b1-2)Man(a1-6)]Man(b1-4)GlcNAc(b1-4)GlcNAc", "how_it_was_run": "as §1"}, "[7]": {"biological_target": "Gal(a1-3)Gal(b1-3)[Fuc(a1-4)]GlcNAc(b1-2)Man(a1-3)[Gal(a1-3)Gal(b1-3)[Fuc(a1-4)]GlcNAc(b1-2)Man(a1-6)]Man(b1-4)GlcNAc(b1-4)GlcNAc", "how_it_was_run": "as §1"}, "[8]": {"biological_target": "Gal(a1-3)Gal(b1-4)GlcNAc(b1-3)GalNAc", "how_it_was_run": "as §1"}, "[9]": {"biological_target": "Gal(a1-3)Gal(b1-4)[Fuc(a1-3)]GlcNAc", "how_it_was_run": "as §1"}, "[10]": {"biological_target": "Gal(b1-3)Gal", "how_it_was_run": "as §1"}, "[11]": {"biological_target": "Gal(b1-3)Gal(b1-4)GlcNAc", "how_it_was_run": "as §1"}, "[12]": {"biological_target": "Gal(b1-3)GalNAc", "how_it_was_run": "as §1"}, "[13]": {"biological_target": "Gal(b1-3)GalNAc(a1-3)[Fuc(a1-2)]Gal(b1-4)Glc", "how_it_was_run": "as §1"}, "[14]": {"biological_target": "Gal(b1-3)GalNAc(a1-3)[Fuc(a1-2)]Gal(b1-4)GlcNAc", "how_it_was_run": "as §1"}, "[15]": {"biological_target": "Gal(b1-3)GalNAc(b1-3)Gal", "how_it_was_run": "as §1"}, "[16]": {"biological_target": "Gal(b1-3)GalNAc(b1-4)Gal(b1-4)Glc", "how_it_was_run": "as §1"}, "[17]": {"biological_target": "Gal(b1-3)GlcNAc(b1-2)[Gal(b1-3)GlcNAc(b1-6)]Man(a1-6)[Gal(b1-3)GlcNAc(b1-2)Man(a1-3)]Man(b1-4)GlcNAc(b1-4)GlcNAc", "how_it_was_run": "as §1"}, "[18]": {"biological_target": "Gal(b1-3)GlcNAc(b1-3)Gal(b1-4)GlcNAc(b1-2)Man(a1-3)[Gal(b1-3)GlcNAc(b1-3)Gal(b1-4)GlcNAc(b1-2)Man(a1-6)]Man(b1-4)GlcNAc(b1-4)GlcNAc", "how_it_was_run": "as §1"}, "[19]": {"biological_target": "Gal(b1-3)GlcNAc(b1-3)Gal(b1-4)GlcNAc(b1-6)[Gal(b1-3)GlcNAc(b1-3)]Gal(b1-4)Glc", "how_it_was_run": "as §1"}, "[20]": {"biological_target": "Gal(b1-3)GlcNAc(b1-6)Gal(b1-4)GlcNAc", "how_it_was_run": "as §1"}, "[21]": {"biological_target": "Gal(b1-3)[Fuc(a1-4)]GlcNAc(b1-3)Gal(b1-3)[Fuc(a1-4)]GlcNAc", "how_it_was_run": "as §1"}, "[22]": {"biological_target": "Gal(b1-3)[Neu5Ac(a2-6)]GalNAc", "how_it_was_run": "as §1"}, "[23]": {"biological_target": "Gal(b1-4)Glc", "how_it_was_run": "as §1"}, "[24]": {"biological_target": "Gal(b1-4)GlcNAc", "how_it_was_run": "as §1"}, "[25]": {"biological_target": "Gal(b1-4)GlcNAc(b1-3)Gal(b1-4)GlcNAc(b1-2)Man(a1-3)[Gal(b1-4)GlcNAc(b1-3)Gal(b1-4)GlcNAc(b1-2)Man(a1-6)]Man(b1-4)GlcNAc(b1-4)GlcNAc", "how_it_was_run": "as §1"}, "[26]": {"biological_target": "Gal(b1-4)GlcNAc(b1-3)Gal(b1-4)GlcNAc(b1-2)Man(a1-3)[Gal(b1-4)GlcNAc(b1-3)Gal(b1-4)GlcNAc(b1-2)Man(a1-6)]Man(b1-4)GlcNAc(b1-4)[Fuc(a1-6)]GlcNAc", "how_it_was_run": "as §1"}, "[27]": {"biological_target": "Gal(b1-4)GlcNAc(b1-3)Gal(b1-4)GlcNAc(b1-3)Gal(b1-4)GlcNAc(b1-3)Gal(b1-4)GlcNAc(b1-2)Man(a1-3)[Gal(b1-4)GlcNAc(b1-3)Gal(b1-4)GlcNAc(b1-3)Gal(b1-4)GlcNAc(b1-3)Gal(b1-4)GlcNAc(b1-2)Man(a1-6)]Man(b1-4)GlcNAc(b1-4)GlcNAc", "how_it_was_run": "as §1"}, "[28]": {"biological_target": "Gal(b1-4)GlcNAc(b1-3)Gal(b1-4)GlcNAc(b1-3)Gal(b1-4)GlcNAc(b1-3)Gal(b1-4)GlcNAc(b1-3)Gal(b1-4)GlcNAc(b1-2)Man(a1-3)[Gal(b1-4)GlcNAc(b1-3)Gal(b1-4)GlcNAc(b1-3)Gal(b1-4)GlcNAc(b1-3)Gal(b1-4)GlcNAc(b1-3)Gal(b1-4)GlcNAc(b1-2)Man(a1-6)]Man(b1-4)GlcNAc(b1-4)[Fuc(a1-6)]GlcNAc", "how_it_was_run": "as §1"}, "[29]": {"biological_target": "Gal(b1-4)GlcNAc(b1-6)[Gal(b1-3)]GalNAc", "how_it_was_run": "as §1"}, "[30]": {"biological_target": "Gal3S(b1-3)[Fuc(a1-4)]GlcNAc", "how_it_was_run": "as §1"}}, "note": "This is one part of a sample in which the strongest signals are shown more often than they occur."}
{"binder": "B1", "values": [{"measurement": "glycan array binding signal (z-score)", "setting": "[1]", "result": -0.289}, {"measurement": "glycan array binding signal (z-score)", "setting": "[2]", "result": 1.77}, {"measurement": "glycan array binding signal (z-score)", "setting": "[3]", "result": 3.4}, {"measurement": "glycan array binding signal (z-score)", "setting": "[4]", "result": -0.301}, {"measurement": "glycan array binding signal (z-score)", "setting": "[5]", "result": -0.447}, {"measurement": "glycan array binding signal (z-score)", "setting": "[6]", "result": 0.425}, {"measurement": "glycan array binding signal (z-score)", "setting": "[7]", "result": -0.006}, {"measurement": "glycan array binding signal (z-score)", "setting": "[8]", "result": -0.284}, {"measurement": "glycan array binding signal (z-score)", "setting": "[9]", "result": -0.203}, {"measurement": "glycan array binding signal (z-score)", "setting": "[10]", "result": 5.41}, {"measurement": "glycan array binding signal (z-score)", "setting": "[11]", "result": 6.22}, {"measurement": "glycan array binding signal (z-score)", "setting": "[12]", "result": 3.57}, {"measurement": "glycan array binding signal (z-score)", "setting": "[13]", "result": 0.271}, {"measurement": "glycan array binding signal (z-score)", "setting": "[14]", "result": 0.224}, {"measurement": "glycan array binding signal (z-score)", "setting": "[15]", "result": 5.7}, {"measurement": "glycan array binding signal (z-score)", "setting": "[16]", "result": 14.7}, {"measurement": "glycan array binding signal (z-score)", "setting": "[17]", "result": -0.203}, {"measurement": "glycan array binding signal (z-score)", "setting": "[18]", "result": -0.305}, {"measurement": "glycan array binding signal (z-score)", "setting": "[19]", "result": -0.017}, {"measurement": "glycan array binding signal (z-score)", "setting": "[20]", "result": -0.102}, {"measurement": "glycan array binding signal (z-score)", "setting": "[21]", "result": -0.034}, {"measurement": "glycan array binding signal (z-score)", "setting": "[22]", "result": 7.18}, {"measurement": "glycan array binding signal (z-score)", "setting": "[23]", "result": -0.356}, {"measurement": "glycan array binding signal (z-score)", "setting": "[24]", "result": -0.105}, {"measurement": "glycan array binding signal (z-score)", "setting": "[25]", "result": 1.53}, {"measurement": "glycan array binding signal (z-score)", "setting": "[26]", "result": -0.026}, {"measurement": "glycan array binding signal (z-score)", "setting": "[27]", "result": -0.09}, {"measurement": "glycan array binding signal (z-score)", "setting": "[28]", "result": -0.233}, {"measurement": "glycan array binding signal (z-score)", "setting": "[29]", "result": 1.67}, {"measurement": "glycan array binding signal (z-score)", "setting": "[30]", "result": -0.262}]}
